Bioassay records as filed in PubChem BioAssay.
USP30 block: inhibitors of human USP30 deubiquitinase; Ubiquitin carboxyl-terminal hydrolase 30 (Homo sapiens), Q70CQ3; purified USP30, Ub-rhodamine cleavage fluorescence; inhibition, % at 25 µM; 47,000 tested, 5.3% active; AID 1645860, 2021
USP10 block: inhibitors of human USP10 deubiquitinase; Ubiquitin carboxyl-terminal hydrolase 10 (Homo sapiens), Q14694; inhibition, % at 20 µM; 47,000 tested, 1.1% active; purified USP10, Ub-rhodamine fluorescence, 60 min; AID 1645856, 2021
USP8 block: inhibitors of human USP8 deubiquitinase; inhibition, % at 20 µM; 47,000 tested, 4.2% active; purified USP8, Ub-rhodamine cleavage fluorescence, 30 min
UCHL1 inh: inhibitors of human UCHL1 deubiquitinase; inhibition, % at 20 µM; purified UCHL1, Ub-rhodamine cleavage fluorescence; AID 1645859, 2021; Ubiquitin carboxyl-terminal hydrolase isozyme L1 (Homo sapiens), P09936; 47,000 tested, 0.2% active
USP7 inh: inhibitors of human USP7 deubiquitinase; 47,000 tested, 0.3% active; Ubiquitin carboxyl-terminal hydrolase 7 (Homo sapiens), Q93009; inhibition, % at 20 µM; AID 1645854, 2021; purified USP7, Ub-rhodamine cleavage fluorescence
USP17 inh: inhibitors of human USP17 deubiquitinase; purified USP17, Ub-rhodamine cleavage fluorescence, 3 h; inhibition, % at 50 µM; 47,000 tested, 6.5% active; AID 1645855, 2021
Target sequence (A8MUK1 whole entry, looked up): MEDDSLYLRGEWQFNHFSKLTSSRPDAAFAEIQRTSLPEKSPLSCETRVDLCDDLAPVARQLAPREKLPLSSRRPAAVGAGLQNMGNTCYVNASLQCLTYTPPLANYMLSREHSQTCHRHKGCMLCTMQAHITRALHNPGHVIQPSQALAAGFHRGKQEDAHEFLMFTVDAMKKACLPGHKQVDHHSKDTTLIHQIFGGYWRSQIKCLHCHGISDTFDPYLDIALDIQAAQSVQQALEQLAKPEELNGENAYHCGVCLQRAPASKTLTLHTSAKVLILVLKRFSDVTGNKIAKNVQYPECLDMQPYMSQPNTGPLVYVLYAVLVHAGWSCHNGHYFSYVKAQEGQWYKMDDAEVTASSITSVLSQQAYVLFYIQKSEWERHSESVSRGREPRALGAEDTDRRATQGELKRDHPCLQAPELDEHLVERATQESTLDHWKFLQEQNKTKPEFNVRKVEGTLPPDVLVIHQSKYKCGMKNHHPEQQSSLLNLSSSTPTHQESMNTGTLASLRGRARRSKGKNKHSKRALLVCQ
The depositor's hits bear a star; . = no result shown. Rows were chosen to be rich in hits. Some 12% of all compounds tested hit in one or more screens of this group. Cut-off read from the data, not from the text of the source: active = inhibition above about 30%; inactive = the rest.

SMILES	USP30 block	USP10 block	USP8 block	UCHL1 inh	USP7 inh	USP17 inh
CCCCCCC(O)CCCCCC/C=C/C(OC(C)=O)C(O)C(O)C(N)C(=O)O (centres undefined)	-36.6	-1.2	-7.2	-3.2	-4.3	15.4
COc1ccc2oc(=O)c(S(=O)(=O)N3CCCC3)cc2c1	9.8	2.0	-0.5	1.4	5.6	14.9
O=C(Cn1cccc(S(=O)(=O)N2CCCCCC2)c1=O)Nc1ccccc1	-23.3	-5.5	-13.3	-6.3	-13.9	-19.4
Cc1ccc(C(O)Cn2cc(C(=O)Nc3ccccc3)nn2)cc1 (centres undefined)	35.0*	9.7	20.8	1.6	8.4	25.3
O=C(NCc1ccccn1)c1nc(-c2cccc3[nH]ccc23)no1	0.7	-0.4	-2.2	-0.4	0.0	-4.2
Cc1cc2n(n1)CC(C)(C(=O)NCc1ccccc1)N(c1ccc3c(c1)OCCO3)C2=O (centres undefined)	-16.0	-2.5	0.2	-3.5	-6.3	-14.3
c1csc(-c2nc(Nc3ccc4c(c3)CCC4)c3ccccc3n2)c1	-85.9	-2.2	57.3*	-0.7	5.6	71.3*
Cc1ccc(NC(=O)c2ccn(COc3ccccc3Cl)n2)nc1	48.1*	4.3	21.3	-0.1	6.6	33.0*
CCC(C(=O)Nc1ncc2c(n1)CC(c1ccc(OC)cc1)CC2=O)c1ccccc1 (centres undefined)	13.4	-6.1	3.7	1.5	-4.2	6.8
O=C(NCCc1ccccc1F)c1ccc(N2C(=O)CCS2(=O)=O)cc1	12.6	5.9	11.8	-0.2	0.7	9.6
O=C(Nc1ccc(Cl)cc1)c1cccnc1Nc1cccc(F)c1	4.3	8.6	9.9	8.3	-3.4	3.3
COc1ccccc1C1CC(=O)Nc2n[nH]c(-c3ccccc3)c21 (centres undefined)	0.1	2.0	-12.1	0.3	-0.3	.
CCOc1ccccc1NC(=O)N1CCCN(c2ncccc2C#N)CC1	5.2	-0.6	4.1	2.0	3.0	6.3
C[C@]12C(=O)N(c3cccc(C(=O)O)c3)C(=O)N1CCc1c2[nH]c2ccccc12	36.3*	3.5	7.9	3.0	0.0	20.1
CC(/C=C/C(=O)NO[C@@H]1O[C@H](CO)[C@@H](O)[C@H](O)[C@H]1O)=C\C(C)C(=O)c1ccc(N(C)C)cc1 (some centres undefined)	19.4	5.2	4.4	4.8	3.4	42.7*
O=C(Nc1ccc2c(c1)OCO2)c1cc(-c2ccco2)on1	-17.9	-0.5	7.0	6.8	-7.4	44.3*
Cc1cccc2sc(NC(=O)c3nnn(-c4ccc(F)cc4)n3)nc12	19.3	12.1	19.3	0.7	6.3	56.2*
CC1CCN(S(=O)(=O)N2CCCC(C(=O)N3CCN(c4ncccn4)CC3)C2)CC1 (centres undefined)	-4.7	-1.4	-3.6	1.7	-2.5	-2.8
CCc1cc2c(cc(C(=O)OC)n2CC(=O)Nc2ccc(C)cc2Cl)s1	2.5	6.2	-3.9	0.8	3.3	53.4*
COc1ccc(NC(=O)C2C3C=CC4(O3)C2C(=O)N(CCc2ccccc2)C4C(=O)NC2CCCCC2)cc1 (centres undefined)	55.7*	-1.7	-13.4	4.0	-109.2	34.6*
Cc1ccc(NC(=O)c2cc3ccccc3o2)nc1	-7.1	-9.3	-15.8	-0.9	-0.3	-2.1
COC(=O)c1ccc(N2CCN(C(C)=O)CC2)c(NC(=O)COc2ccc([N+](=O)[O-])cc2)c1	-5.7	42.6*	79.7*	4.8	11.9	4.4
Cc1ccc([C@H]2C[C@@H](O)[C@@H](O)[C@@H]2NC(=O)c2ccccc2)cc1	36.9*	1.1	2.5	0.5	3.3	22.6
COc1ccc(Cl)cc1NC(=O)Cn1c(=O)n(CCCCC(=O)NCCc2ccccc2)c(=O)c2ccccc21	5.0	43.2*	42.2*	0.2	1.7	13.8
COc1ccc(/C(C#N)=C\c2ccc3c(c2)OCO3)cc1	34.6*	7.0	30.1*	7.4	10.6	28.7
SMILES	USP30 block	USP10 block	USP8 block	UCHL1 inh	USP7 inh	USP17 inh
Cc1ccc(NC(=O)CCc2ccc3nc[nH]c3c2)cc1F	-11.4	2.4	4.7	0.0	-0.9	-5.7
Cc1cccc(NC(=O)Cn2c(=O)n(CC(=O)NCCc3ccccc3)c(=O)c3ccccc32)c1C	48.1*	16.0	7.6	-2.2	3.5	21.7
COc1cc2c(cc1OC)CC(=O)N(Cc1ccc(Br)cc1)C=C2	8.3	2.3	-4.1	2.7	-1.5	11.4
O=C(Cn1c(=O)n(Cc2ccccc2)c(=O)c2cc(Cl)ccc21)NCc1ccco1	-38.5	21.9	6.4	-1.7	-2.6	-10.4
O=C(Cn1nc2c3c4c(sc3ncn2c1=O)CCCCC4)Nc1ccc(Cl)cc1F	28.6	14.9	91.9*	6.2	21.7	69.8*
COc1ccccc1Nc1cc(C)nc2nc(-c3ccco3)nn12	-32.3	-8.5	-22.5	-41.0	-26.1	40.8*
COc1ccccc1NS(=O)(=O)c1ccc2oc(SCC(=O)c3ccccc3)nc2c1	3.3	5.0	-27.6	-1.8	4.7	1.4
CCOC(=O)c1cc(OCC(=O)Nc2ccccc2)c2cc(Cl)ccc2n1	-4.6	0.0	4.1	-1.4	3.4	39.9*
O=C(Nc1ccc2sccc2c1)c1ccc(F)cc1	57.7*	0.6	5.0	0.0	3.1	49.1*
CC1NC(=O)C(CC(N)=O)NC(=O)C(C(C)O)NC(=O)C(Cc2ccc(O)cc2)NC(=O)C(C(C)C)NC(=O)C(NC(=O)CC(O)CCCCCCCCCCCCN=C(N)N)C(C)OC1=O (centres undefined)	86.2*	-6.7	-20.3	4.4	-21.5	33.8*
CCC(C(=O)NCc1ccccc1)N1C(=O)CCn2nc(C)cc21 (centres undefined)	.	-0.6	0.5	0.0	3.0	7.0
O=C(c1ccco1)N1CCN(C(c2cccc(F)c2)c2sc3ncnn3c2O)CC1 (centres undefined)	0.4	1.4	12.4	0.2	-0.3	-0.1
Cc1nc(-c2noc3ccc(C(=O)N4CCCN(C)CC4)cc23)cs1	-7.4	-1.7	-56.1	-5.0	-1.3	-22.5
CCCn1c(=O)c2nscc2n(CC(=O)NCc2ccc(C)cc2)c1=O	42.3*	2.0	8.3	-3.0	-1.4	43.4*
COc1nccnc1N1CCC(NC(=O)c2cnn3cccnc23)C1 (centres undefined)	-34.5	-7.0	-4.5	-4.7	-0.8	16.6
COc1ccc(OC)c2c(C)cc(N3CC(C)CC(C)C3)nc12 (centres undefined)	43.2*	14.5	97.7*	22.0	-32.7	95.9*
O=C(Cn1c(=O)n(CCC(=O)N2CCc3ccccc3C2)c(=O)c2ccccc21)NCCC1=CCCCC1	27.8	11.2	6.8	4.3	11.5	14.6
COc1ccc(OC)c(C2CC(=O)Nc3n[nH]c(-c4ccccc4)c32)c1 (centres undefined)	36.0*	1.1	0.0	0.4	-13.3	72.0*
